From PubChem BioAssay AID493004 (Broad Institute, 2010)
The campaign covered roughly 2,300 compounds. Fewer than 10 were called active.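 The calls were made as follows: active = Signal drops as the depositor expects, and the fitted half-maximal dose is no more than ten times the top valid tested dose; inconclusive = Poor fit, or a flat curve whose signal drops by 30% to 70%; inactive = the rest.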 Not all results are given here.

assay: growth restoration of Mot1-301 yeast on galactose, dose response, SUMO pathway inhibitor project, whole organism, S. cerevisiae, ATP luminescence, cherry-picked samples (AID 493004);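 also: more negative values mean stronger growth rescue toward the control strain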; details: S. cerevisiae Mot1-301 galactose growth, 24 h, -100 = growth of slx-deleted rescue strain; series mostly up to 42 µM

outcome, inactive:
Cc1ccc(CC2CC(=O)N(c3ccc4c(c3)OCCO4)C2=O)cc1 (centres undefined)
O=C(CCc1ccccc1)NNC(=O)c1ccc(Br)cc1
Cc1ccc(N2C(=O)C3N=NN(CC(=O)N4N=C(c5cccc6ccccc56)CC4c4ccccc4)C3C2=O)cc1 (centres undefined)
CC1CCN(Cc2nc3c(c(=O)n(C)c(=O)n3C)n2CCc2ccccc2)CC1
COc1cc(CNCc2ccc3c(c2)OCO3)c([N+](=O)[O-])cc1OC
O=C(Nc1ccccc1N1CCN(c2ccccc2)CC1)c1cccc(F)c1
N#CC(C#N)=CN=c1ccn(Cc2ccc(Cl)cc2Cl)cc1
Cc1cccc(C)c1NC(=O)C(Cl)C(=O)c1ccccc1 (centres undefined)
Cc1cc(C)cc(NC(=O)C2CCCN(S(=O)(=O)c3ccc4[nH]c(=O)ccc4c3)C2)c1 (centres undefined)
Cc1cc(Br)ccc1NC(=O)c1cnc(N2CCN(c3ccccn3)CC2)c2ccccc12
Cc1ccc2c(c1)C(O)(CC(=O)c1cccnc1)C(=O)N2 (centres undefined)
COc1ccc(OCCC(=O)c2ccc(OC)cc2)cc1
CCN(CC)C(=O)CSc1nnc(CNc2ccc(F)cc2)n1Cc1ccco1
O=Cc1ccc(Oc2cccc(C(F)(F)F)c2)nc1
Cc1cc(C)cc(C(=O)NC(CC(N)=O)c2ccc(N3CCC(N4CCCCC4)CC3)c([N+](=O)[O-])c2)c1 (centres undefined)
CCCC(=O)N(CCN1CCOCC1)c1nc2ccc(OCC)cc2s1
CC1=CC(=O)C=CC1(C)C(Cl)(Cl)Cl (centres undefined)
CCc1nc2ccccc2c(C(=O)OC2CCCCC2=O)c1C (centres undefined)
COC(=O)c1cc2occc2n1Cc1nc(-c2ccccc2C)oc1C
CCC(C)[C@H]1COCCS(=O)(=O)N1Cc1ccc(C)cc1 (some centres undefined)
Cc1nc2sc(C(c3ccco3)N3CCOCC3)c(O)n2n1 (centres undefined)
COc1ccc(S(=O)(=O)N2CCOC2CNC(=O)C(=O)NCc2ccncc2)cc1C (centres undefined)
O=C(NNS(=O)(=O)c1c(F)cc(F)c(Cl)c1F)C12CC3CC(CC(C3)C1)C2
CCn1c(SCC(=O)N/N=C/c2ccccc2OCC(=O)O)nnc1-c1ccc(C(C)(C)C)cc1
C=C(Cl)COC(=O)C1C2C=CC(C2)C1C(=O)O (centres undefined)
CCOc1ccc(N(CC)S(=O)(=O)c2cccc3nsnc23)cc1
CCC(CC)C(=O)Nc1ccc(S(=O)(=O)Nc2nccs2)cc1
O=c1c2c(ncn1Cc1ccccc1)nc1n2CCC1
Cc1ccc(S(=O)(=O)CCC(=O)OCC(=O)N(C)C2CCS(=O)(=O)C2)cc1 (centres undefined)
COc1cc(C(=O)OCC(=O)NC(C)CCc2ccccc2)cc(OC)c1OC (centres undefined)
O=C(NCc1ccccc1Cl)C(=O)NCC1CCCN1S(=O)(=O)c1cccs1 (centres undefined)
COc1cccc(NC(=O)c2nn(C34CC5CC(CC(C5)C3)C4)cc2[N+](=O)[O-])c1
CC(C)n1c(O)c(N=Nc2ccccn2)c2ccccc21
CCCCC1=CC2=CC(=O)C(C)(OC(=O)CC)C(=O)C2=CN1CCCOC(C)C (centres undefined)
Cc1ccc(Nc2cc(C)nc3c(C)ccc([N+](=O)[O-])c23)cc1
CCC1(CC)NC(=O)N(CC(=O)OCC(=O)NC(=O)c2ccccc2)C1=O
CCN1CCCC1CNC(=O)Cn1cnc2ccc(S(=O)(=O)N3CCC(C)CC3)cc2c1=O (centres undefined)
CN(C)/C(CN1CCCCC1)=C1\N=C(c2ccccc2)OC1=O
COC(=O)c1sccc1NC(=O)CC1C(=O)NCCN1C(=O)Nc1ccc(F)cc1F (centres undefined)
COc1cc(NC(=O)C2=CC(c3ccco3)=NS(=O)(=O)N2C)cc(OC)c1OC
CN(C)C(=O)c1coc2nc3ccccc3nc12
O=C(Nc1nccs1)C1CCN(S(=O)(=O)c2ccc(Cl)c(C(F)(F)F)c2)CC1
Cc1cccc(-[n+]2c(-c3cccc(Br)c3)[nH]c3nc4ccccc4nc32)c1
COCCCN1C(=O)c2ccc(C(=O)Nc3ccc(OC)cc3OC)cc2C1=O
COc1ccc(/C=C(\C#N)C(=O)NCCCn2ccnc2)cc1
Cn1c(C(=O)NCCc2ccsc2)cc2c(=O)n(C)c3ccccc3c21
CN(NC(=O)c1ccccc1F)c1nc(C(F)(F)F)nc2ccccc12
Cc1cc(C)c2c(Cn3ccnc3)cc(=O)oc2c1
COc1ccc(-c2cn(-c3ccc(C)cc3)c(=O)n2CC(=O)Nc2ccc(OC)c(OC)c2)cc1
O=C1CCC(=O)N1CCOP1(=O)COc2ccccc2OC1
CCOc1ccc(C(C(=O)NC2CCCC2)N(C(=O)c2snc(C(N)=O)c2N)C2CCCC2)cc1 (centres undefined)
Cc1ccc(O)c(CNc2nc3ccccc3n2C)c1
NC(=O)c1cc(S(=O)(=O)N2CCCC2)ccc1OCc1ccc(F)cc1
COc1ccccc1CSc1ncc(-c2ccc([N+](=O)[O-])cc2)[nH]1
O=C(CP(=O)(c1ccccc1)c1ccccc1)N1CCOCC1
N#CC1=C(N)Oc2n[nH]c(CSc3ccccc3)c2C12C(=O)Nc1ccccc12 (centres undefined)
COc1ccc(OC)c2c(N)c(C#N)c(C(F)(F)C(F)(F)F)nc12
COCCNC(=O)C(c1ccc(C)cc1)N(C(=O)CCC(=O)Nc1ccccn1)c1cccc(C)c1 (centres undefined)
CC(C)c1cc(C(=O)N/N=C/C(Br)=C/c2ccccc2)n[nH]1
CCCc1cc(=S)n2c([nH]c3ccccc32)c1C#N
CCOc1ccc(Cn2c(SCCCCC#N)nc3c2c(=O)n(C)c(=O)n3C)cc1OCC
COc1cccc(-n2c(SCC(=O)NC3CCCCC3)nc3n[nH]c(C)c3c2=N)c1
Cc1ccc(C)c(S(=O)(=O)n2cnc3ccccc32)c1
COc1ccc(C(=O)OCC(=O)c2ccc(C)c(S(=O)(=O)N3CCOCC3)c2)cc1OC
Cc1cccc(N(C(=O)c2ccc(CN3CCOCC3)o2)C(C(=O)NC2CCCCC2)c2ccc(F)cc2)c1 (centres undefined)
O=C(NC1CCCCC1)c1ccc2c(=O)n(CC3CCCO3)c(=O)[nH]c2c1 (centres undefined)
CCOCCCNCc1ccc(OCc2ccc(F)cc2)c(OC)c1
COc1cccc(CN(C)CC2CCCN(CCc3ccc(Cl)cc3)C2)c1OC (centres undefined)
COc1cccc(OC)c1C(=O)Nc1ccc2c(c1)n(C)c(=O)n2C
COC(=O)/C=C\C(=O)Nc1cccc([N+](=O)[O-])c1
CC(C)Cc1nc(N2CCOCC2)c(C#N)c2c1CCC2
COc1ccc(-c2[nH]nc3c2C(c2ccncc2)C(C#N)=C(N)O3)cc1 (centres undefined)
COc1cc(CN2CCNC(=O)C2CC(=O)NCCc2ncccc2C)cc(OC)c1 (centres undefined)
CC(C)CCNC(=O)Cn1c(=O)oc2cc(S(=O)(=O)N3CC(C)CC(C)C3)ccc21 (centres undefined)
CCc1cc2c(=O)c(-c3ccc(F)cc3)c(C(F)(F)F)oc2cc1OCC(=O)O
CCc1c(C)nc(N2CCN(Cc3ccccc3)CC2)[nH]c1=O
Cc1cc(C)c(OCC(=O)N/N=C/c2ccco2)c(C)c1
CC1=NC2(CCCc3c2no[n+]3[O-])N(O)C1(C)C (centres undefined)
CCCCC(=O)N/N=C(\C)CC(=O)Nc1cc(Cl)ccc1OC
CC(NC(=O)c1ccc(Cl)cc1)C(=O)N1CCCCC1 (centres undefined)
CCc1ccccc1NC1c2ccccc2C(=O)N1c1cccnc1 (centres undefined)
COc1ccccc1N1CCN(C(=O)C(=O)N/N=C/c2ccccc2F)CC1
N#CC1=C(N)OC2=C(C(=O)CCC2)C1C1CC=CCC1 (centres undefined)
Cc1cc(C)c2nc(-c3cccnc3)cc(C(=O)Nc3ccc(S(=O)(=O)Nc4onc(C)c4C)cc3)c2c1
CSc1nc2ccc(NC(=O)c3c(F)cccc3F)cc2s1
COc1ccccc1/C=C/C(=O)NC(=S)N1CCOCC1
CCCCNC(=O)c1ccccc1NC(=O)C1=C(C)OCCS1
C=CCC(NCCCO)c1cccc(OC)c1OC (centres undefined)
O=C(OC1CCOC1=O)c1cccc(S(=O)(=O)Nc2ccc(F)cc2)c1 (centres undefined)
CCOC(=O)C1(Cc2cccc(OC)c2)CCCN(S(=O)(=O)c2cccnc2)C1 (centres undefined)
Cc1ccc(S(=O)(=O)N2[C@@H](c3ccc(Br)cc3)C(C(=O)O)=C[C@H]2CC2CCCC2)cc1
CCN(CC)C(=O)CSC(Nc1cccc(F)c1)=C(C#N)C#N
Cc1ccc(NC(=O)Nc2cccc(C(F)(F)F)c2)nc1
O=C(NCC(=O)N(c1ccccc1)C(C(=O)NCC1CCCO1)c1ccccc1)c1cccs1 (centres undefined)
O=C(CSCc1ccc(Cl)cc1)N1CCCCC1
O=C1CC(c2ccccc2)C(=O)N1c1cccc(O)c1 (centres undefined)
Cc1nn(CCOc2ccccc2)c(=O)n1-c1ccccc1F
Oc1c(Cl)cc(Cl)c(Cl)c1Cc1c(O)c(Cl)cc(Cl)c1Cl
CC(Oc1ccccc1[N+](=O)[O-])C(=O)N/N=C/c1ccoc1 (centres undefined)
